Compounds without any hit were thinned out: in the full panel of roughly 83,000, 20% have a hit.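 Cell lines were cultured in 96-well plates, exposed to a single compound concentration, and assessed for percent growth 48 hours later.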 The source made the active and inactive calls. The calls were made as follows: active = growth percent below 10; inactive = the rest.
How the values were obtained:
Test in all cases: NCI-60 one-dose screen, 48 h (100 = growth as untreated, 0 = no growth, -100 = all killed)
NCI-H322M lung = details: 10 µM unless noted
HOP-92 NSCLC = details: 10 µM unless noted
NCI-H522 lung = details: 10 µM unless noted
COLO 205 colon = details: 10 µM
SNB-19 CNS = details: 10 µM unless noted
U251 CNS = details: 10 µM unless noted
SK-MEL-5 melanoma = details: 10 µM unless noted
SK-MEL-2 melanoma = details: 10 µM unless noted
EKVX NSCLC = details: 10 µM unless noted
TK-10 renal = details: 10 µM unless noted
ACHN renal = details: 10 µM unless noted
SR leukemia = details: 10 µM
IGROV1 ovarian = details: 10 µM
HS 578T breast = details: 10 µM unless noted
T-47D breast = details: 10 µM unless noted
MDA-MB-435 melanoma = details: 10 µM unless noted
HCT-116 colon = details: 10 µM unless noted
SN12C renal = details: 10 µM unless noted
CCRF-CEM leukemia = details: 10 µM unless noted

Measured: growth

NS(=O)(=O)c1nc[nH]c1[N+](=O)[O-]
inactive: NCI-H322M lung 110% | HOP-92 NSCLC 68.1% | NCI-H522 lung 109% | COLO 205 colon 113% | SNB-19 CNS 105% | U251 CNS 119% | SK-MEL-5 melanoma 101% | SK-MEL-2 melanoma 111% | EKVX NSCLC 117% | TK-10 renal 99.5% | ACHN renal 96.9% | SR leukemia 102% | IGROV1 ovarian 115% | HS 578T breast 112% | T-47D breast 99.8% | MDA-MB-435 melanoma 115% | HCT-116 colon 104%

CCCC(C)(C)c1ccc2c(c1)OC(C)(C)[C@@H]1CC=C(C)C[C@@H]21
inactive: HOP-92 NSCLC 100% | NCI-H522 lung 93.2% | COLO 205 colon 107% | U251 CNS 96.2% | SK-MEL-2 melanoma 94.7% | EKVX NSCLC 106% | SN12C renal 105% | TK-10 renal 107% | ACHN renal 105% | CCRF-CEM leukemia 84.2% | SR leukemia 95.7% | IGROV1 ovarian 95.7% | HS 578T breast 100% | T-47D breast 97.2% | MDA-MB-435 melanoma 105% | HCT-116 colon 87.6%

CNC(=O)Oc1cc(C(C)C)ccc1Sc1ccc(C(C)C)cc1OC(=O)NC
active: MDA-MB-435 melanoma 4.24%
inactive: HOP-92 NSCLC 89% | NCI-H522 lung 75.7% | COLO 205 colon 112% | SNB-19 CNS 79% | U251 CNS 46.2% | SK-MEL-5 melanoma 33.1% | SK-MEL-2 melanoma 72.4% | EKVX NSCLC 69.1% | SN12C renal 85.3% | TK-10 renal 84.7% | ACHN renal 81.6% | CCRF-CEM leukemia 36.5% | SR leukemia 15.8% | HS 578T breast 67.7% | T-47D breast 77.7% | HCT-116 colon 66.5%

O=C(CF)N(O)c1ccc(/C=C/c2ccccc2)cc1
inactive: NCI-H322M lung 71.4% | NCI-H522 lung 60.6% | COLO 205 colon 68.8% | SNB-19 CNS 54.3% | U251 CNS 35.6% | SK-MEL-5 melanoma 77.1% | SK-MEL-2 melanoma 94.9% | EKVX NSCLC 98.5% | SN12C renal 26.6% | CCRF-CEM leukemia 13.5% | IGROV1 ovarian 40.8% | HS 578T breast 99% | T-47D breast 26% | MDA-MB-435 melanoma 72.3%

O=S(=O)(F)c1ncnc2nc[nH]c12
inactive: NCI-H322M lung 97.9% | COLO 205 colon 115% | SNB-19 CNS 93.4% | SK-MEL-5 melanoma 96.2% | EKVX NSCLC 103% | SN12C renal 91.8% | TK-10 renal 103% | ACHN renal 98.1% | CCRF-CEM leukemia 101% | IGROV1 ovarian 103% | HS 578T breast 77.1% | T-47D breast 91.3% | MDA-MB-435 melanoma 100% | HCT-116 colon 100%

COc1ccc2c(c1)NC1=C(C(=O)OC1)C2c1cc(OC)c(OC)c(OC)c1 (centres undefined)
inactive: SNB-19 CNS 47.3% | SK-MEL-2 melanoma 15.7% | EKVX NSCLC 53.8% | SN12C renal 23.1% | ACHN renal 31.1% | IGROV1 ovarian 12% | HS 578T breast 31% | T-47D breast 25.1%
active: HOP-92 NSCLC 5.87% | NCI-H522 lung -26.2% | COLO 205 colon -48.5% | U251 CNS 5.77% | CCRF-CEM leukemia 6.76% | SR leukemia 5.65% | MDA-MB-435 melanoma -35.5% | HCT-116 colon 5.07%

C=CCC1(CC)C(=O)NC(=S)NC1=O
inactive: HOP-92 NSCLC 80.6% | NCI-H522 lung 93.5% | COLO 205 colon 97.3% | U251 CNS 101% | SK-MEL-5 melanoma 95.7% | SK-MEL-2 melanoma 99.3% | EKVX NSCLC 105% | SN12C renal 93.4% | TK-10 renal 111% | ACHN renal 101% | CCRF-CEM leukemia 100% | SR leukemia 96.7% | HS 578T breast 102% | T-47D breast 100% | MDA-MB-435 melanoma 103%

CN(Cc1cccnc1)N=O
inactive: HOP-92 NSCLC 95.3% | NCI-H522 lung 89.9% | COLO 205 colon 105% | SNB-19 CNS 99.9% | U251 CNS 97.1% | SK-MEL-5 melanoma 103% | SK-MEL-2 melanoma 89% | EKVX NSCLC 99.9% | SN12C renal 102% | ACHN renal 103% | CCRF-CEM leukemia 100% | SR leukemia 98.4% | IGROV1 ovarian 99.7% | HS 578T breast 89% | T-47D breast 90.7% | MDA-MB-435 melanoma 103% | HCT-116 colon 93.1%

O=[N+]([O-])c1cc([N+](=O)[O-])c(Cl)c(Cl)c1Cl
inactive: NCI-H322M lung 96.5% | SNB-19 CNS 73.5% | EKVX NSCLC 67.4% | SN12C renal 19.4% | MDA-MB-435 melanoma 19.3%
active: HOP-92 NSCLC 2.39% | NCI-H522 lung -86.5% | COLO 205 colon -82.7% | U251 CNS -79.4% | SK-MEL-2 melanoma -23.8% | ACHN renal -87.1% | CCRF-CEM leukemia -22.3% | SR leukemia -5% | HCT-116 colon -53.9%

C[C@@H]1CC[C@@H]2[C@@H]1[C@H](OC(=O)/C=C/C1CCCCC1)[C@]1(C3CCCCC3)C[C@@H](OC(=O)CO)[C@@]2(C)O1
inactive: HOP-92 NSCLC 41.6% | NCI-H522 lung 46.9% | SNB-19 CNS 85.8% | SK-MEL-5 melanoma 84.8% | SK-MEL-2 melanoma 73.7% | EKVX NSCLC 78.1% | SN12C renal 31.2% | TK-10 renal 81.7% | ACHN renal 14.9% | CCRF-CEM leukemia 41.1% | IGROV1 ovarian 75.7% | MDA-MB-435 melanoma 72.9% | HCT-116 colon 39.6%
active: HS 578T breast -28.1%
